Results filed as inconclusive are left out. Where a call stands in place of a potency, no number is given. Activity calls are given as the source filed them. Calls follow the shape of the dose curve; as a rule, active = well fitted cell-killing curve with a large enough effect in the repeat runs; inconclusive = weak or mixed curves, or effect the other way; inactive = no such curve, though single readings can be large or run the other way.

This assay is described as follows: qHTS assay to identify small molecule antagonists of the peroxisome proliferator-activated receptor gamma (PPARg) signaling pathway - cell viability counter screen (AID 743194). Also: nearly all actives have a fitted effect of over 55% in size. The note with it: PPARg-bla HEK293H viability, CellTiter-Glo luminescence, 17 h; Potency: co-treated with 50 nM rosiglitazone; series mostly up to 62.6 µM. From the text: U.S. Tox21 Program National Center for Advancing Translational Sciences [NCATS] NIH Chemical Genomics Center [NCGC] U.S. Environmental Protection Agency [EPA] National Institutes of Environmental Health Sciences [NIEHS] National Toxicology Program [NTP] U.S. Food and Drug Administration [FDA] Tox21 Assay Overview: The peroxisome proliferator-activated receptors (PPARs) are lipid-activated transcription factors of the nuclear receptor superfamily with three distinct subtypes namely PPAR alpha, PPAR delta (also called PPAR beta) and PPAR gamma (PPARg). All these subtypes heterodimerize with Retinoid X receptor (RXR) and these heterodimers regulate transcription of various genes. PPAR-gamma receptor (glitazone receptor) is involved in the regulation of glucose and lipid metabolism. To identify the compounds that activate PPAR-gamma signaling, GeneBLAzer PPAR gamma UAS-bla HEK293H cell line (Invitrogen, Carlsbad, CA, USA) containing a beta-lactamase reporter gene under the control of an Upstream Activator Sequence (UAS) was used to screen the Tox21 compound library. The cytotoxicity of the Tox21 compound library against the PPARg-bla cell line was tested in parallel by measuring the cell viability using CellTiter-Glo assay in the same wells.
Tox21 Assay Protocol Summary: PPARg-bla cells were dispensed at 3000 cells/5uL/well in 1536-well black wall/clear bottom plates using a Multidrop Combi (Thermo Fisher Scientific, Waltham, MA) dispenser. After the assay plates were incubated at 37 C and 5% CO2 for 5 h, 23 nL of compounds dissolved in DMSO, positive controls or DMSO only was transferred to the assay plate by a Pintool station (Kalypsys, San Diego, CA), followed by addition of 1ul Rosiglitazone (50 nM, final concentration in the wells). The assay plates were incubated at 37 C for 17 h, and then 1 uL of LiveBLAzerTM B/G FRET substrate was added using a Bioraptr Flying Reagent Dispenser (FRD) workstation (Beckman Coulter, Indianapolis, IN, USA). The assay plates were incubated at room temperature for 1 h and fluorescence intensity was measured by an Envision plate reader (PerkinElmer, Shelton, CT). For cell viability readout that measures cytotoxicity, 4 ul/well of CellTiter-Glo reagent was added into the assay plates using a Flying Reagent Dispenser. After 30 min incubation at room temperature, the luminescence intensity in the plates was measured using a ViewLux plate reader (PerkinElmer).
(In general: qHTS replaces the single test concentration by a dilution series.)
As to `COC(=O)C(c1ccccc1)C1CCCCN1` (stereo not given), the Potency result is “inactive”. Turning to `CC1CCCCC1NC(=O)Nc1ccccc1` (stereo not given), the Potency result is “inactive”. Take `COc1cc(OC)nc(Oc2cccc(Oc3nc(OC)cc(OC)n3)c2C(=O)O)n1`: the Potency entry was “inactive”. As for `CCOC(=O)C(c1c(O)c2ccccc2oc1=O)c1c(O)c2ccccc2oc1=O`, the entry is “inactive”. As for `O=[N+]([O-])c1ccc(CBr)cc1`, the entry is “inactive”; as for `O=NN1CCN(N=O)CC1`, “inactive”; as for `CCC(Cl)[N+](=O)[O-]` (stereo not given), “inactive”. As for `COP(N)(=S)Oc1ccccc1C(=O)OC(C)C` (stereo not given), the entry is “inactive”. Turning to `CC(Cl)(Cl)[N+](=O)[O-]`, the Potency entry was “inactive”. As for `C=CCC1=C(C)[C@@H](OC(=O)[C@@H]2[C@@H](C=C(C)C)C2(C)C)CC1=O`, the entry is “inactive”; as for `CC1(C)COP(Oc2ccccc2)OC1`, “inactive”. As for `OC(Cn1cncn1)(c1ccc(F)cc1)c1ccccc1F` (stereo not given), the entry is “inactive”.

`CC(=O)[C@H]1CC[C@H]2[C@@H]3CC[C@H]4C[C@H](O)CC[C@]4(C)[C@H]3C(=O)C[C@]12C`: the Potency entry was “inactive”. In the case of `C1CCC(C2CCCCC2)CC1`, the Potency result is “inactive”. The value for `CC1CCC(=O)O1` (stereo not given) was “inactive”; that for `CCNc1nc(NC(C)C)nc(OC)n1` was “inactive”; that for `[Cl][Sn]([Cl])([Cl])[Cl]` was “inactive”. As for `C=C(C)[C@@H]1CC=C(C=O)CC1`, the entry is “inactive”; as for `O=C(O)C(Br)CBr` (stereo not given), “inactive”. As to `C[C@]12CC[C@H]3[C@@H](CC=C4C[C@@H](O)CC[C@@]43C)[C@@H]1CC[C@@H]2O`, the Potency entry is “inactive”.

Take `CCCCc1c(C)nc(NCC)[nH]c1=O`: the Potency result was “inactive”. As to `COP(=S)(OC)Oc1c(Cl)cc(C)cc1Cl`, the Potency result is “inactive”. In the case of `CNNC`, the Potency entry is “inactive”.

Take `CN1C(=S)CN=C(c2ccccc2)c2cc(Cl)ccc21`: the Potency entry was “inactive”.

In the case of `C#CCN1C(=O)COc2cc(F)c(N3C(=O)C4=C(CCCC4)C3=O)cc21`, the Potency entry was “inactive”. With `OC(c1ccc(F)cc1)(c1cncnc1)c1ccccc1Cl` (stereo not given), the Potency result is “inactive”. As for `CN1CCC(N(Cc2ccccc2)c2ccccc2)CC1`, the entry is “inactive”.

As to `CC(N)=S`, the Potency result is “inactive”. `[As]#[In]`: the Potency result is “inactive”. For the compound `Cc1ncc2n1-c1ccc(Cl)cc1C(c1ccccc1F)=NC2`, the Potency entry is “inactive”. The value for `CC1CN1P(=O)(N1CC1C)N1CC1C` (stereo not given) was “inactive”; that for `Oc1c(Cl)cccc1Cl` was “inactive”. With `O=C(N[C@H]1CN2CCC1CC2)c1cc2ccoc2cn1`, the Potency entry was “inactive”. As for `COC(=O)COc1ccc(Cl)cc1Cl`, the entry is “inactive”; as for `O=[N+]([O-])c1cccc2cccnc12`, “inactive”.

Regarding `CCCCc1ccc(O)cc1`, the Potency result was “inactive”. As for `CC(CC(C#N)(c1ccccc1)c1ccccc1)N(C)C` (stereo not given), the entry is “inactive”; as for `CCCSC(=O)Cl`, “inactive”; as for `ClC(Br)Br`, “inactive”. The value for `CCOP(=S)(OCC)Oc1ncn(-c2ccccc2)n1` was “inactive”.

(Values after PubChem BioAssay (Tox21).)
